Shiga toxin inh = Shiga toxin inhibition; Vero cells, Shiga toxin protein synthesis inhibition reporter; inhibition, % at 38.7 µM; 290,000 compounds, 9.2% hits; AID 2315; in the data active = inhibition mostly above about 28%, no sharp cut-off; inactive = mostly below about 43%; also: 0% is about no effect
NS1 function inh = blocks influenza NS1 protein function | 270,000 compounds, 0.4% hits | Potency, µM (highest dose often 46.1 µM), without a hit: at the highest dose activity, positive = more growth; also: potency is read from the fitted curve at half-maximal effect; actives are rising curves; nearly all actives have a fitted effect of over 50% in size
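In this qHTS, NS1 from influenza A is expressed in budding yeast, where it slows growth. Cells are switched from glucose to 2% galactose medium (pH 6.0, -URA), treated with compound, and growth recovery is read at OD600.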
SARS PLP yeast = SARS-CoV PLP inhibition in yeast | S. cerevisiae expressing SARS-CoV PLpro, growth rescue | Potency, µM (doses to about 32.9 µM), for the others: at the highest dose activity, positive = growth rescue, actives largely listed as activators | 330,000 compounds, 0.19% hits | AID 485353; also: potency is read from the fitted curve at half-maximal effect; 0% is about no effect; nearly all actives have a fitted effect of over 55% in size
Cycloheximide cs = counter-screen hit for Shiga toxin inhibitors, cycloheximide. cell reporter, cycloheximide protein synthesis inhibition counterscreen. max response, %. 300,000 compounds, 12% hits. AID 2314; in the data active = max response mostly above about 13%, no sharp cut-off; inactive = mostly below about 14%; also: read at 38.3 µM for the half of the compounds with a filed dose; 0% is about no effect
Pf growth 48h = inhibits P. falciparum growth in the first generation, 48 h. AID 504832. P. falciparum luciferase growth in erythrocytes, 48 h. Potency, µM (series often up to 28.7 µM), without a hit: at the highest dose activity change, negative = inhibition, hits mostly inhibitors. 310,000 compounds, 5.9% hits; active = well fitted inhibition curve with a large enough effect; inconclusive = small, poorly fitted or top-dose-only effect, or another doubt; inactive = no such curve, though single readings can be large or run the other way; also: potency is read from the fitted curve at half-maximal effect; % is scaled to controls: 0 for no effect and ±100 for the full control effect
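Luciferase-expressing P. falciparum in infected erythrocytes (2% hematocrit, 0.1% parasitemia final) in RPMI 1640/0.5% Albumax were exposed to compound for 48 hours at 37 C, 5% CO2; growth read as luminescence.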
Pf growth 96h = P. falciparum growth inhibition at 96 hour, primary screen for plastid delayed-death inhibitors | P. falciparum luciferase reporter growth, 96 h | Potency, µM (titrated, usually from 28.7 µM), for the others: top-dose activity change, negative = inhibition, usual class: inhibitors | 320,000 compounds, 6.9% hits | AID 504834; active = well fitted inhibition curve with a large enough effect; inconclusive = small, poorly fitted or top-dose-only effect, or another doubt; inactive = no such curve, though single readings can be large or run the other way; also: potency is read from the fitted curve at half-maximal effect; % is scaled to controls: 0 for no effect and ±100 for the full control effect
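96 h incubation, 37 C, 5% CO2, of luciferase-reporter P. falciparum-infected RBCs (2% hematocrit, 0.05% parasitemia final) with test compounds; endpoint luminescence.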
* marks the source's active call; other numbers are inactive results; i = inactive; ? = inconclusive; / = no result given; [ ] = another dose, or the depositor's remark. Compounds with a hit are over-represented: about 21% of the library has one in this group of screens. Unless noted, calls follow the shape of the full dose curve.

SMILES	Shiga toxin inh	NS1 function inh	SARS PLP yeast	Cycloheximide cs	Pf growth 48h	Pf growth 96h
CCOC(=O)c1cccc(Nc2ncnc3ccc(C)cc23)c1	-4.3	-70.4%	-15.8%	-3.2	11.7µM*	9.28µM*
CCC(=O)Nc1ccc(C(=O)N/N=C/c2ccc([N+](=O)[O-])cc2)cc1	1.2	2.5%	-6.7%	-2.1	-5.1%	?
CCOC(=O)C1=NNC2(c3ccc(Cl)cc3)C(=O)N(c3ccc(C)cc3)C(=O)C12 (stereo not given)	-8.1	-4.8%	-11.6%	-2.6	-1.4%	25.4%
COc1ccc(NC2=NC3(CCCCC3)N=C(N)N2)cc1	-12.9	?	1.3%	-0.7	0.928µM*	?
COc1cc(NC(=O)C(C)C)ccc1NC(=O)c1cc2ccccc2o1	39.5*	-7.8%	-2.8%	24.2*	127.0%	-6.5%
CCOc1c2ccc(C(=O)NCCc3cccs3)cc2nn1CC	89.1*	-10.9%	5.1%	48.1*	0.0%	127.0%
CC(C)NC(=S)N/N=C/c1cccs1	-7.8	13.5%	?	8.2	/	3.29µM*
COCCn1c(-c2ccc(OC)cc2)nc2ccccc21	-1.4	-57.4%	-11.5%	15.7*	/	?
COC(=O)C1=C(C)NC(C)=C([N+](=O)[O-])[C@@H]1c1ccccc1C(F)(F)F	-7.9	/	/	-1.3	/	/
CC1=CCC(C(C)(C)O)CC1 (stereo not given)	/	/	/	/	2.6%	14.2%
CC(C)(C)NC(=O)NC(=O)C[n+]1ccc(Cc2ccc([N+](=O)[O-])cc2)cc1	-3.8	3.8%	1.3%	-4.9	9.28µM*	?
O=C(COC(=O)c1ccc2ncsc2c1)Nc1cc([N+](=O)[O-])ccc1Cl	/	/	-1.1%	/	39.8%	-3.8%
COc1cc2c(cc1OC)CN(C(=O)/C=C/c1ccc(F)cc1)CC2	-3.9	3.5%	-5.6%	-6.8	?	?
CC(=O)Nc1nc2cc3c(cc2s1)OCCO3	29.2*	-8.7%	5.0%	44.2*	274.7%	i
CCn1c2ccccc2c2nc3cc(C(=O)O)ccc3nc21	126.2*	-50.8%	0.0%	34.8*	25.6%	-7.1%
CCn1cc(Br)c(C(=O)Nc2ccc(F)cc2F)n1	44.6*	-10.6%	-2.1%	24.9*	31.8%	36.9%
COc1cc(CNc2ccc3[nH]c(=O)[nH]c3c2)ccc1OCc1cccc(C)c1	37.2	6.4%	3.0%	21.2*	0.2%	-4.0%
CC1(C)CC2(CC(c3ccc(F)cc3)c3ccc(O)cc3O2)NC(=S)N1 (stereo not given)	-7.0	-68.8%	4.3%	-2.7	2.33µM*	-16.5%
COc1ccccc1N/C=C1/Sc2cc(Cl)ccc2NC1=O	-6.6	-0.3%	0.4%	-1.9	1.3%	-32.5%[1.15 µM]
CCOC(=O)c1ccccc1NS(=O)(=O)c1ccc(OCC)cc1	9.0	-16.5%	-4.0%	14.6	/	9.28µM*
O=C(Nc1ccccc1)c1cc(S(=O)(=O)N2CCCCC2)ccc1N1CCOCC1	/	/	2.8%	/	?	?
Cc1ccc(F)cc1NC(=O)CSc1n[nH]c(N)n1	/	/	-1.5%	/	/	/
CCCc1cc(=O)oc2cc(C)cc(OC(C)C(=O)NCc3ccccn3)c12 (stereo not given)	-4.1	-18.3%	3.6%	-2.6	2.62µM*	2.33µM*
Cc1c(Nc2ncccc2C(=O)O)cccc1C(F)(F)F	/	/	/	/	3.5%	60.7%
CCOc1ccccc1CNCCOC	16.0	1.6%	0.0%	-4.8	-1.1%	19.3%
SMILES	Shiga toxin inh	NS1 function inh	SARS PLP yeast	Cycloheximide cs	Pf growth 48h	Pf growth 96h
CCCNC(=O)c1c(N)n(-c2ccc3c(c2)OCO3)c2nc3ccccc3nc12	30.2	-0.2%	-13.7%	6.6	8.28µM*	4.15µM*
CCC(CC)C(=O)Nc1cccc(SC)c1	-5.9	5.1%	-1.8%	-1.2	12.7%	4.3%
Cc1cccc(N2CCN(C(=O)C3COc4ccccc4O3)CC2)c1C (stereo not given)	51.7*	-52.7%	-3.6%	23.6*	?	?
Cc1ccc(-n2ncc3c2CC(C)(C)CC3NC(=O)c2ccccn2)cc1 (stereo not given)	-1.5	-12.7%	-10.5%	21.0*	-19.5%	14.7µM*
Fc1ccccc1NC(=S)Nc1ccc(Br)cc1	18.4*	-17.0%	-22.5%	17.2*	31.2%	66.8%
CC(C)[C@@H](C(=O)N1CCN(Cc2ccc3c(c2)OCO3)CC1)n1nnc2ccccc2c1=O	-1.2	-10.8%	2.4%	-0.4	?	13.1µM*
NC(=O)NCC(c1ccccc1)C1CCCCC1 (stereo not given)	5.5	?	-5.1%	0.6	-5.5%	2.6%
COCCCC1CCN(C(=O)c2cc(COc3cc(C)ccc3C)on2)CC1	161.6*	-9.3%	/	55.7*	22.3%	?
O=C(COC(=O)c1ccc(O)cc1)NCC1CCCO1 (stereo not given)	8.8	/	-3.2%	-5.1	-12.2%	18.3%
COc1ccc(CCNC(=O)c2ccc(Br)cc2)cc1	-9.1	-5.1%	5.1%	-0.8	6.5%[0.00184 µM]	37.9%
CCOC(=O)CNC(=O)C1(/C=C/c2ccccc2)CC(=O)N1c1ccc(OC)cc1 (stereo not given)	-6.8	-5.8%	0.4%	-4.2	10.4µM*	?
COc1ccc(S(=O)(=O)N/N=C(/C)c2ccncc2)cc1	11.1	4.3%	-2.4%	-3.3	7.5%	-14.6%
COC(=O)CSc1ccnc2cc(Cl)ccc12	27.8	-5.3%	-0.4%	11.6	35.4%	6.7%
O=c1[nH]c2cc3c(cc2cc1CN(Cc1nnnn1CC1CCCO1)C1CCCCC1)OCO3 (stereo not given)	31.4	-17.5%	-3.2%	-0.3	?	-12.8%
C=CCNc1nc(C(=O)OCC(=O)NCc2ccccc2OC)cs1	/	/	/	/	?	8.0%
O=C(O)CCNS(=O)(=O)c1ccc2c(c1)OCCCO2	-6.0	5.6%	-0.5%	-1.2	-0.9%	19.9%
Cc1[nH]cnc1CSCc1ccc(Cl)cc1	73.1*	?	-5.0%	22.8*	?	?
CCOc1ccc(S(=O)(=O)Nc2ccccc2C(=O)N(C)C2CCN(C)CC2)cc1	/	/	0.8%	/	?	?
CCN(CC)c1ccc(NC(=O)c2c(OC)cccc2OC)c(C)c1	-17.4	-1.8%	/	8.9	-25.9%	-19.2%
CC(Sc1ccccc1)C(=O)N1CCN(S(=O)(=O)c2cccc(Br)c2)CC1 (stereo not given)	-4.6	-19.1%	-16.5%	-2.6	-7.0%	-34.3%
CC(C)(C)NC(=O)CSc1nc2ccc(Nc3nc(N4CCOCC4)nc(N4CCOCC4)n3)cc2s1	-6.9	0.8%	-0.4%	2.2	7.38µM*	?
CCCCNC(=O)C(c1ccc(-c2ccccc2)cc1)N(CCN1CCOCC1)C(=O)CCCCCN1C(=O)NC(c2ccc([N+](=O)[O-])cc2)C(C(=O)OCc2ccccc2)=C1C (stereo not given)	-11.2	?	1.1%	-4.8	1.31µM*	3.29µM*
Cc1ccc(NC(=O)c2ncn(CC(=O)NCc3ccc4c(c3)OCO4)n2)cc1C	/	/	5.6%	/	/	/
CCCCOC(=O)Nc1nc(CC(=O)OCC)cs1	30.4	0.1%	-0.7%	14.7*	13.2%	/
